Source: PubChem BioAssay
Many of the other results were omitted from the sample, so hits are more common in it than they were.
Cycloheximide cs – counter-screen hit for Shiga toxin inhibitors, cycloheximide | max response, % | actives 12% (n = 300,000) | cell reporter, cycloheximide protein synthesis inhibition counterscreen; in the data active = max response mostly above about 13%, no sharp cut-off; inactive = mostly below about 14%; note: read at 38.3 µM for the half of the compounds with a filed dose; 0% is about no effect
Shiga toxin inh – blocks Shiga toxin action in Vero cells. Vero cells, Shiga toxin protein synthesis inhibition reporter. inhibition, % at 38.7 µM. actives 9.2% (n = 290,000). AID 2315; in the data active = inhibition mostly above about 28%, no sharp cut-off; inactive = mostly below about 43%; note: 0% is about no effect
Tb PYK inh – T. brucei pyruvate kinase inhibition | TbPYK enzyme, Kinase-Glo Plus ATP luminescence, 45 min | Potency, µM (doses to about 76.8 µM), for the others: top-dose activity, negative = inhibition, hits mostly inhibitors | actives 0.12% (n = 410,000); note: potency is the fitted concentration of half-maximal effect; % is set by controls: 0 for no effect and ±100 for the full control effect; nearly all actives have a fitted effect of over 50% in size
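Screened from lowest to highest concentration, compounds were pinned into TbPYK/substrate mixtures, and ADP (130 uM final) was added. Plates sat at room temperature for 45 min prior to Kinase-Glo Plus detection by luminescence.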
LmPK inh – LmPK (Leishmania mexicana) enzyme inhibition; actives 0.37% (n = 290,000); purified LmPK, Kinase-Glo ATP luminescence, 1 h; Q27686; Potency, µM (titrated, usually from 57.5 µM), without a hit: top-dose activity change, negative = inhibition, usual class: inhibitors; note: potency is the fitted concentration of half-maximal effect; % is set by controls: 0 for no effect and ±100 for the full control effect
Target sequence (Q27686 whole entry, looked up): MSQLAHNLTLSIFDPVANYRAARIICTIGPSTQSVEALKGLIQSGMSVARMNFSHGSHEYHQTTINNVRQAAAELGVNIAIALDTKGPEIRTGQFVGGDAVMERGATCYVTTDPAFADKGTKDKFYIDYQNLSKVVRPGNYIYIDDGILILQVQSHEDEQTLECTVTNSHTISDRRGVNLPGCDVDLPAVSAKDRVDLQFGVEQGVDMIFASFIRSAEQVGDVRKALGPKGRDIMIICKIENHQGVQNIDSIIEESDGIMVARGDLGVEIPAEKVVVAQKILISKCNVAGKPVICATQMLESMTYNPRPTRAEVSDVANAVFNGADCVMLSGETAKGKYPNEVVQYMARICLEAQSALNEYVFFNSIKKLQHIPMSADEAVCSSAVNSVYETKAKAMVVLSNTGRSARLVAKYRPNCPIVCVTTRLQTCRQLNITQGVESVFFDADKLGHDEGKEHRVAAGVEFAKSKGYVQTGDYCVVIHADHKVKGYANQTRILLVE
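Purified LmPK (0.1 nM) with 0.5 mM PEP and 0.1 mM ADP in imidazole buffer pH 7.2 with MgCl2/KCl, 1 h at room temperature. ATP formed was read by luciferase luminescence and normalized to no-enzyme and uninhibited controls.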
NS1 function inh – inhibitors of influenza NS1 protein function; Potency, µM (doses to about 46.1 µM), for inactives: top-dose activity, positive = more growth; actives 0.4% (n = 270,000); calls by dose curve; note: potency is the fitted concentration of half-maximal effect; actives are rising curves; nearly all actives have a fitted effect of over 50% in size
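S. cerevisiae expressing influenza A NS1, grown in glucose, washed, then diluted 1:100 into pH 6.0 -URA galactose medium with 23 nl compound. Growth recovery read as OD600; NS1-free strain serves as control.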
SARS PLpro yeast – blocks SARS-CoV papain-like protease in a yeast assay. S. cerevisiae expressing SARS-CoV PLpro, growth rescue. Potency, µM (titrated, usually from 32.9 µM), without a hit: at the top dose activity, positive = growth rescue, hits mostly activators. actives 0.19% (n = 330,000); calls by dose curve; note: potency is the fitted concentration of half-maximal effect; 0% is about no effect; nearly all actives have a fitted effect of over 55% in size
* marks the source's active call; other numbers are inactive results; ? = inconclusive; / = not tested or not shown. Unless noted, calls come from the whole dose curve; as a rule, active = well fitted curve in the direction sought with a large enough effect; inconclusive = small, poorly fitted or top-dose-only effect, or another doubt; inactive = no such curve, though single readings can be large; an effect the other way counts as inactive or inconclusive.

SMILES | Cycloheximide cs | Shiga toxin inh | Tb PYK inh | LmPK inh | NS1 function inh | SARS PLpro yeast
Clc1ccc(/C(Cc2nc3ccccc3[nH]2)=N\Nc2ccccc2)cc1 | 37.1* | 34.3* | 0.0% | 13.8% | -3.2% | -7.1%
Cc1cccc(COC(=O)CCCNC(=O)c2ccc(Cl)cc2)c1 | / | / | 4.4% | / | / | -12.7%
COc1cccc(C(=O)NCCCNC(=O)c2ccccn2)c1 | 5.6 | -1.6 | 1.5% | -0.2% | 6.0% | -2.2%
Cc1ccc(C(=O)NNC(=S)NC(=O)c2ccco2)cc1 | -4.4 | 17.9 | -3.8% | -0.8% | -46.8% | 3.8%
O=C(CCCCn1c(=S)[nH]c2ccsc2c1=O)NCc1ccc2c(c1)OCO2 | 3.7 | -9.7 | ? | -5.4% | / | 4.8%
CCCCOc1ccc(C(=O)Nc2ccc(N3CCN(C)CC3)cc2)cc1 | -2.4 | -13.6 | -16.0% | 7.0% | 14.1% | 2.2%
CCC1CCCCN1C(=O)CSc1nnc(-c2cccs2)o1 (centres undefined) | 28.8* | 88.5* | -11.4% | -1.0% | -28.8% | -4.0%
Fc1ccc(CNc2ccccn2)cc1 | 19.6* | 26.4* | 7.4% | -5.3% | 10.3% | 3.9%
Cc1ccc(/C=N/NC(=O)CNC(=O)c2cccs2)cc1 | 15.1* | 19.3 | -9.8% | -1.8% | 4.7% | 3.7%
COc1ccc(NC(=O)NCc2ccccn2)cc1OC | 0.5 | 12.3 | 3.7% | -3.2% | 0.4% | 3.9%
C#CCNC(=O)/C=C/c1ccc(C)cc1 | 36.1* | 45.8 | -1.8% | -23.5% | 7.4% | 9.0%
O=C(Nc1ccc(F)cc1)c1ccc2nsnc2c1 | 45.7* | 64.3* | 2.9% | -13.9% | -33.3% | -1.8%
CCN(Cc1cccs1)C(=O)CN1CCN(S(=O)(=O)c2ccc3c(c2)OCCCO3)CC1 | / | / | -4.4% | / | / | 4.2%
CN(Cc1ccc(Br)s1)C(=O)CNC(=O)c1ccc2c(c1)OCO2 | / | / | -0.7% | / | / | -1.6%
O=C(c1ccccc1)c1cnc(Nc2ccccc2Cl)s1 | 41.7* | 88.5* | 1.2% | -2.2% | -65.8% | -10.9%
Cc1ccnc2c1ccc1ccccc12 | 16.2* | 20.9 | -7.4% | 2.3% | -9.5% | 4.4%
C/C(=N\NC(=O)c1cccc(Br)c1)c1ccc(Br)cc1 | 32.9* | 53.7* | -2.8% | 4.6% | ? | -0.5%
Cc1ccc(NS(=O)(=O)c2ccc(-c3ccc(=O)[nH]n3)o2)cc1Cl | 1.7 | 1.7 | 1.0% | 5.0% | -1.3% | 1.3%
Cc1ccc(NC(=O)Cn2sc3nc(C)cc(C)c3c2=O)c(Cl)c1 | -1.4 | 7.9 | 2.51µM* | -18.0% | 0.1% | -4.7%
CCOC(=O)c1ccc(NC(=O)C2CCCO2)cc1 (centres undefined) | 32.4* | 54.6* | 2.5% | -8.9% | -13.4% | -11.6%
O=C(Nc1ccc2nc(SCC(=O)N3CCOCC3)sc2c1)c1cccc(Cl)c1 | / | / | -1.1% | / | / | /
Cc1ccc(OCc2nnc(SCC(=O)c3ccccc3)n2Cc2ccco2)cc1 | 12.9 | 28.2 | ? | 1.8% | -7.4% | -6.3%
COc1ccc(OCCOC(=O)c2cccc(-n3cnnn3)c2)cc1 | 14.2* | 14.2 | -14.2% | 3.8% | -6.8% | 3.9%
CCCn1nnc(NC(=O)COc2ccc(Cl)cc2)n1 | 11.1 | 12.0 | -9.4% | 1.7% | -14.6% | /
O=C(c1ccc(Cl)c(Cl)c1)c1cnc(Nc2ccccc2)s1 | 10.7 | -3.6 | -0.9% | 0.2% | -7.5% | -3.4%
SMILES | Cycloheximide cs | Shiga toxin inh | Tb PYK inh | LmPK inh | NS1 function inh | SARS PLpro yeast
Cc1ccc(-c2csc(=Nc3ccc(F)cc3)n2Cc2ccc3c(c2)OCO3)cc1C | / | / | 1.2% | / | / | /
Cc1ccc(CNC(=O)C2CCC(=O)N(Cc3cccc(F)c3)C2)s1 (centres undefined) | / | / | 4.4% | / | / | /
O=C(CSc1nc2ccccc2o1)Nc1ccc(Cl)cc1 | 21.6* | 83.5* | 0.0% | 2.5% | -36.1% | -17.2%
COc1cc2c(cc1OC)C(COc1cc(C)cc(C)c1)N(C(=O)c1ccc(S(=O)(=O)N3CCCC3)cc1)CC2 (centres undefined) | / | / | 1.6% | / | / | /
COc1ccccc1OCCCOc1c(C)cc(C)cc1Br | 9.6 | 19.0 | -5.4% | 0.5% | -10.6% | -10.8%
CCOC(=O)C1CCN(C(c2ccc(SC)cc2)c2c(O)cc(C)n(Cc3ccco3)c2=O)CC1 (centres undefined) | / | / | -6.8% | / | / | /
O=C(O)C(=O)/C(=C\c1cccc(Cl)c1)c1ccc2ccccc2n1 | 92.9* | 110.0* | 0.5% | -0.1% | 4.6% | -4.7%
C=CCOc1ccc(C(=O)Nc2ccccc2C(=O)NCc2cccnc2)cc1 | -2.1 | -7.4 | 2.2% | 0.0% | 3.8% | -7.0%
Cc1ccc(NC(=S)N/N=C2\CCCCC2C)cc1 (centres undefined) | 43.5* | 95.0* | -6.8% | -0.3% | / | -2.6%
